{"source": "paper PMC4336329", "about": "(PLoS ONE, 2015)", "note": "Out of some 310,000 compounds screened, about 14,000 (4.5%) showed an effect of 50% or more. Effects have a minus sign here. The entries come from a sample that favours strong results as a whole.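 Also: peak tail current of the secondary pulse compared with the same well before compound.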", "data": [{"target": "human ether-à-go-go-related gene (hERG) potassium channel (human, UniProt Q12809)", "sequence (Q12809 whole entry, looked up)": "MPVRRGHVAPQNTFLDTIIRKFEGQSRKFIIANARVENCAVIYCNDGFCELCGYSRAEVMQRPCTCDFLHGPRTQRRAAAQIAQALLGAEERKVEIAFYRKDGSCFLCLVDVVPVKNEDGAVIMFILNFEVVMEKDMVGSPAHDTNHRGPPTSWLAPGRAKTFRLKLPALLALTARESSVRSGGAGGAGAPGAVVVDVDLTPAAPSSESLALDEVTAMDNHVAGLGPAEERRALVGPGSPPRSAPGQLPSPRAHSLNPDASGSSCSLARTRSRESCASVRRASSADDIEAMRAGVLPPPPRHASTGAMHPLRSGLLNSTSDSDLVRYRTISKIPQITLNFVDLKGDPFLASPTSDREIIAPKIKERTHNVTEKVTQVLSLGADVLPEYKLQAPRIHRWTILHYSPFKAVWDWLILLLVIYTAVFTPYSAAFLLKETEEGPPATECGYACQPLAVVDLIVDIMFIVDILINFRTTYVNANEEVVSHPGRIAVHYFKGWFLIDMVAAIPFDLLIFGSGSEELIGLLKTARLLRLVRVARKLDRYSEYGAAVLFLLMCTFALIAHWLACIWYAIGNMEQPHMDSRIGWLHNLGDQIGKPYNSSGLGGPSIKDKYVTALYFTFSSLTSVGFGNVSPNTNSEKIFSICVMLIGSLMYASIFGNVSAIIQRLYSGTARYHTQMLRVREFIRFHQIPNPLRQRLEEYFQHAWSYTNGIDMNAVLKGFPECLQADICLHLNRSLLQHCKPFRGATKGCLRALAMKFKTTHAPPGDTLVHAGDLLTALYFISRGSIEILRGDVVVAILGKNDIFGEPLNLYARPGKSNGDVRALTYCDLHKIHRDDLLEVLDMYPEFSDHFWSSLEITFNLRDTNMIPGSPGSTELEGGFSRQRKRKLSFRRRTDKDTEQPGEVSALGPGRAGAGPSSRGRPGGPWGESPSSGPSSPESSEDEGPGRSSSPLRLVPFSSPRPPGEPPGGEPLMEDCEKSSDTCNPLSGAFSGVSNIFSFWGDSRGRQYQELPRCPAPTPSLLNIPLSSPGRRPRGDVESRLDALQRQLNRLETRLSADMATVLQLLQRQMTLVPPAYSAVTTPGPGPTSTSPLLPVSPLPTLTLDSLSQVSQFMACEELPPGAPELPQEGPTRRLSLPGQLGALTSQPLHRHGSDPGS", "assay": "primary screen, population patch clamp on CHO cells stably expressing hERG; higher = less effect of the substance", "units": {"hERG current change (%, negative = inhibition) at 10uM": "%"}, "values": [{"smiles": "CCOc1nc(Nc2ccc([N+](=O)[O-])cc2)nc(NC(C)(C)C)n1", "hERG current change (%, negative = inhibition) at 10uM": 12.2}, {"smiles": "Cc1ccc(CN2CCC(n3nccc3NC(=O)CCCc3ccccc3)CC2)o1", "hERG current change (%, negative = inhibition) at 10uM": -20.5}, {"smiles": "COC(=O)C1=C(c2ccc(Cl)c(C(F)(F)F)c2)C[C@@H]2CC[C@H]1N2C(=O)NCC1CC1", "hERG current change (%, negative = inhibition) at 10uM": -16.3}, {"smiles": "c1ccc(OCCn2cnc3ccccc32)cc1", "hERG current change (%, negative = inhibition) at 10uM": -9.08}, {"smiles": "CN1CCN(CC(O)Cn2c3ccccc3c3ccccc32)CC1.O=C(O)C(=O)O", "note": "(stereo not shown)", "hERG current change (%, negative = inhibition) at 10uM": 3.46}, {"smiles": "Cc1ccc2c(c1)c1ncnc(N3CCc4ccccc4C3)c1n2C", "hERG current change (%, negative = inhibition) at 10uM": 0.68}, {"smiles": "Cn1c(=O)n(C)c2cc(C(=O)c3ccccc3)ccc21", "hERG current change (%, negative = inhibition) at 10uM": -1.74}, {"smiles": "Cc1ccccc1N=CC=C1OC(C)(C)C(C)(C)O1", "hERG current change (%, negative = inhibition) at 10uM": -1.54}, {"smiles": "COc1cc2c(cc1OC)-c1nnc(-c3ccco3)n1C1(CCCC1)C2", "hERG current change (%, negative = inhibition) at 10uM": -8.01}, {"smiles": "CCC(=O)NC(=S)Nc1ccc(N2CCOCC2)cc1", "hERG current change (%, negative = inhibition) at 10uM": -2.62}, {"smiles": "CCC1CCCCN1C(=S)NC1CCCCC1", "note": "(stereo not shown)", "hERG current change (%, negative = inhibition) at 10uM": 17.2}, {"smiles": "C/C(Cl)=C/Cn1c(SCC(C)C)nc2c1c(=O)[nH]c(=O)n2C", "hERG current change (%, negative = inhibition) at 10uM": 15.2}, {"smiles": "CCN(CC)S(=O)(=O)c1ccc(C(=O)OCC(=O)NCCN2C(=O)CSC2=O)cc1", "hERG current change (%, negative = inhibition) at 10uM": -14.4}, {"smiles": "NC(=S)N/N=C1\\CC(c2ccc3c(c2)OCCCO3)Oc2ccc(F)cc21", "note": "(stereo not shown)", "hERG current change (%, negative = inhibition) at 10uM": 6.23}, {"smiles": "CCCCc1cn(C[C@H]2CC[C@@H]([C@@H]3CC[C@H](Cn4cc(CCCC)nn4)O3)O2)nn1", "hERG current change (%, negative = inhibition) at 10uM": -54.9}, {"smiles": "COCCn1cnc2c1c(=O)n(CC(=O)NN)c(=O)n2Cc1ccccc1", "hERG current change (%, negative = inhibition) at 10uM": 8.95}, {"smiles": "O=C(c1cc(-c2ccncc2)nc2ccccc12)N1CCN(c2ccccn2)CC1", "hERG current change (%, negative = inhibition) at 10uM": -63.5}, {"smiles": "Cc1ccc2c(c1)N(C(=O)CCC(=O)N1CCN(c3ccccc3)CC1)CCO2", "hERG current change (%, negative = inhibition) at 10uM": -43.8}, {"smiles": "Cc1ccc(C(=O)Nc2cccnc2)cc1Cl", "hERG current change (%, negative = inhibition) at 10uM": 4.54}, {"smiles": "Cc1ccccc1Cn1cc(S(=O)(=O)c2ccc(C(C)C)cc2)c(=O)c2cc3c(cc21)OCO3", "hERG current change (%, negative = inhibition) at 10uM": -20.2}, {"smiles": "O=C(C(c1ccccc1)c1ccccc1)N1CCN(CCN2C(=O)c3cccc4cccc(c34)C2=O)CC1", "hERG current change (%, negative = inhibition) at 10uM": -4.74}, {"smiles": "CC(C)CNc1nnnc2c1sc1nc(N3CCOCC3)c3c(c12)CC(C)(C)SC3", "hERG current change (%, negative = inhibition) at 10uM": -20.8}, {"smiles": "Cc1ccc(CCC(=O)Nc2ncc(Cc3cccc(Cl)c3Cl)s2)o1", "hERG current change (%, negative = inhibition) at 10uM": 51.7}, {"smiles": "CCC(=O)N/N=c1/sc2ccccc2n1C", "hERG current change (%, negative = inhibition) at 10uM": 13.9}, {"smiles": "COc1cccc(CN2CCC(C(=O)N3CCN(Cc4ccc5c(c4)OCO5)CC3)CC2)c1OC", "hERG current change (%, negative = inhibition) at 10uM": -39.5}, {"smiles": "COC(=O)c1[nH]c2cccc(OC)c2c1NC(=O)CN1CC2(C)CC1CC(C)(C)C2", "note": "(stereo not shown)", "hERG current change (%, negative = inhibition) at 10uM": 9.92}, {"smiles": "Cn1c2c(c(=O)n(C)c1=O)C(c1cccc([N+](=O)[O-])c1)Nc1ccccc1O2", "note": "(stereo not shown)", "hERG current change (%, negative = inhibition) at 10uM": -12.3}, {"smiles": "O=C1CCN(CCc2ccccc2)CCN1CCOc1ccccc1", "hERG current change (%, negative = inhibition) at 10uM": -72.8}, {"smiles": "COc1ccc(C(=O)NNC(=O)c2ccncc2)cc1[N+](=O)[O-]", "hERG current change (%, negative = inhibition) at 10uM": 25.2}, {"smiles": "Cc1ccc(C)c(NS(=O)(=O)c2cc3c4c(c2)CC(=O)N4CCC3)c1", "hERG current change (%, negative = inhibition) at 10uM": 4.86}, {"smiles": "COc1ccc(CNS(=O)(=O)c2ccc(-n3cnnn3)c(C)c2)cc1", "hERG current change (%, negative = inhibition) at 10uM": -15.3}, {"smiles": "CCCCOC(=O)C[N+](C)(C)CCOC1CC2CCC1(C)C2(C)C.[Br-]", "note": "(stereo not shown)", "hERG current change (%, negative = inhibition) at 10uM": -52.7}, {"smiles": "CCC1CCCCN1C(=O)C(=O)c1cn(CC(=O)N(CC)CC)c2ccccc12", "note": "(stereo not shown)", "hERG current change (%, negative = inhibition) at 10uM": 21}, {"smiles": "CCN(c1ccccc1)S(=O)(=O)c1ccc(OC)c(NC(=O)Cn2cnc3c2c(=O)n(C)c(=O)n3C)c1", "hERG current change (%, negative = inhibition) at 10uM": -66}, {"smiles": "CCC1CCc2sc(C(=O)NCC(c3ccc(OC)cc3)N3CCOCC3)cc2C1", "note": "(stereo not shown)", "hERG current change (%, negative = inhibition) at 10uM": -5.82}, {"smiles": "CCCCNC(=O)C1CCC(CNS(=O)(=O)c2c(C)cc(C)cc2C)CC1", "note": "(stereo not shown)", "hERG current change (%, negative = inhibition) at 10uM": 3.09}, {"smiles": "Cc1nc(N2CCN(C(=O)c3ccco3)CC2)c2c3c(sc2n1)CCCC3", "hERG current change (%, negative = inhibition) at 10uM": -64.1}, {"smiles": "COC(=O)/C(=N/Nc1ccccc1C)Sc1nnc(C(O)c2ccccc2)n1-c1ccccc1", "note": "(stereo not shown)", "hERG current change (%, negative = inhibition) at 10uM": 13.3}, {"smiles": "Cc1cc(=O)n2nc(N3CCC(C(=O)NCc4ccco4)CC3)sc2n1", "hERG current change (%, negative = inhibition) at 10uM": 17.9}, {"smiles": "COc1cc(C2C(C(=O)c3ccco3)=C(O)C(=O)N2CC2CCCO2)ccc1O", "note": "(stereo not shown)", "hERG current change (%, negative = inhibition) at 10uM": 2.25}, {"smiles": "CC(=O)Nc1ccc(NC(=O)c2ccc(N(C)S(=O)(=O)c3ccc(C)cc3)cc2)cc1", "hERG current change (%, negative = inhibition) at 10uM": 6.8}, {"smiles": "COc1cccc(-n2c(SCC(=O)NC3CCCC3)nnc2-c2ccco2)c1", "hERG current change (%, negative = inhibition) at 10uM": -73.7}, {"smiles": "O=C(N/N=C\\c1cc(Br)c(Br)o1)c1cncc(Br)c1", "hERG current change (%, negative = inhibition) at 10uM": 7.62}, {"smiles": "CSCCC(NC(=O)COc1ccccc1)C(=O)N1CCN(C(C)=O)CC1", "note": "(stereo not shown)", "hERG current change (%, negative = inhibition) at 10uM": -5.67}, {"smiles": "CC(C(=O)N1CCN(c2ccccc2F)CC1)c1ccc([N+](=O)[O-])cc1", "note": "(stereo not shown)", "hERG current change (%, negative = inhibition) at 10uM": -68.4}, {"smiles": "CCc1ccc(OCC(=O)N/N=C(\\C)c2ccc(-n3ccnc3)cc2)cc1", "hERG current change (%, negative = inhibition) at 10uM": -71.8}, {"smiles": "CCN(CC)CCNc1nc(SC)nc2sc3c(c12)CCN(C)C3", "hERG current change (%, negative = inhibition) at 10uM": -6.12}, {"smiles": "Cn1c(SCc2cnc(-c3ccccc3)s2)nnc1C1COc2ccccc2O1", "note": "(stereo not shown)", "hERG current change (%, negative = inhibition) at 10uM": -1.06}, {"smiles": "COc1ccccc1-n1cnnc1SCC(=O)Nc1ncc(Cl)cc1Cl", "hERG current change (%, negative = inhibition) at 10uM": -0.265}, {"smiles": "CC(=O)N1CCC(C(=O)N2CCN(S(=O)(=O)c3ccc(F)cc3)CC2)CC1", "hERG current change (%, negative = inhibition) at 10uM": -1.33}, {"smiles": "COc1ccc(C(=O)NCCCn2ccnc2)cc1[N+](=O)[O-]", "hERG current change (%, negative = inhibition) at 10uM": -8.22}, {"smiles": "COC(=O)Cc1cc(=O)n(-c2nc3ccccc3[nH]2)[nH]1", "hERG current change (%, negative = inhibition) at 10uM": -23.3}, {"smiles": "CCN(CC)CCn1c(NCc2cccc(OC)c2)nc2ccccc21.Cl", "hERG current change (%, negative = inhibition) at 10uM": -57.8}, {"smiles": "COCc1c(C(=O)NCc2ccccc2CN2CCCC2)oc2ccccc12", "hERG current change (%, negative = inhibition) at 10uM": -66.4}, {"smiles": "CCOCC(=O)Nc1ccc(Br)c(C)c1", "hERG current change (%, negative = inhibition) at 10uM": 4.88}, {"smiles": "CCCCN(C(=O)c1ccc([N+](=O)[O-])s1)c1c(N)n(CCCC)c(=O)[nH]c1=O", "hERG current change (%, negative = inhibition) at 10uM": -12.9}, {"smiles": "O=C1C2ON(c3ccccc3)C(c3cccnc3)C2C(=O)N1c1ccc(Cl)c(Cl)c1", "note": "(stereo not shown)", "hERG current change (%, negative = inhibition) at 10uM": 10.5}, {"smiles": "O=c1[nH]c2cc3c(cc2cc1CN(CCCO)C(=S)NCc1ccco1)OCO3", "hERG current change (%, negative = inhibition) at 10uM": 12}]}]}
